# Measured values reported in PubChem BioAssay (EPA / NIEHS).
# Calls of active or inactive are those of the source. The calls were made as follows: active = hit-call score of the fitted dose curve at least 0.9, where 1 is the maximum; inactive = score below 0.9.
# Read-out: Intercellular Adhesion Molecule 1 (ICAM1), ICAM1 (gene 3383)
# Assay: BSK_3C_ICAM1: BioMAP Diversity Plus: 3C Assay for Intercellular Adhesion Molecule 1 (ICAM1) Biomarker Activity (AID 2283003)
# Details: primary human endothelial cells (HUVEC); actives raise or lower the signal
# Protocol: BSK_3C is a cell-based, multiplexed-readout assay that uses umbilical vein endothelium, a human vascular primary cell, with measurements taken at 24 hours after chemical dosing in a 96-well plate.BSK_3C_ICAM1 is an assay component measured in the BSK_3C assay. It measures ICAM-1 antibody related to regulation of gene expression using ELISA technology.Data from the assay component BSK_3C_ICAM1 was analyzed into 1 assay endpoint. This assay endpoint, BSK_3C_ICAM1, was analyzed with bidirectional fitting relative to DMSO as the negative control and baseline of activity. Using a type of binding reporter, gain or loss-of-signal activity can be used to understand changes in the signaling as they relate to the gene ICAM1. Furthermore, this assay endpoint can be referred to as a primary readout, because this assay has produced multiple assay endpoints where this one serves a signaling function. To generalize the intended target to other relatable targets, this assay endpoint is annotated to the cell adhesion molecules intended target family, where the subfamily is Immunoglobulin CAM.
# The levels of cell surface (or secreted, indicated by the prefix "s") biomarker endpoints were measured by ELISA. Overt cytotoxicity to cells in confluent adherent cultures (all systems other than the BT system) was assessed by measuring total protein levels using sulforhodamine B (SRB) staining in parallel cultures at the time of biomarker measurements, indicated as SRB endpoints. For proliferation assays for adherent cell types, individual cell types are cultured at sub-confluence and relative cell numbers quantified by SRB staining at time points optimized for each system (48 h: 3C and CASM3C systems; 72 h: BT and HDF3CGF systems; 96 h: SAg system). SRB was performed by staining cells with 0.1% SRB after fixation with 10% TCA and reading wells at 560 nm.Viability and proliferation of PBMC (T cells) was quantified by Alamar Blue reduction for the SAg and BT systems. For PBMC viability (referred to as PBMC Cytotoxicity within the assay endpoint names), cells were plated (75,000/well in a 96-well plate) and then chemical samples added for 1 h before addition of activators, SEB and TSST-1 (20 ng/mL final concentration each). Cells were incubated for 90 h. Then, Alamar Blue (20 uL/well) (Invitrogen, Cat DAL1100) was added for 6 h, and the plates were read with a fluorescence microplate reader at 546/580 nm (excitation/emission). For PBMC proliferation, cells were plated and activated as above but incubated for only 16 h prior to addition of Alamar Blue. Plates were read after 6 h.
SMILES,outcome,AC50
O=C1OC(c2ccc(O)cc2)(c2ccc(O)cc2)c2ccccc21,inactive,
CCCCCCC(C=O)=Cc1ccccc1,,36.6 µM (active)
CC(=O)CC(c1ccccc1)c1c(O)c2ccccc2oc1=O (stereo not given),inactive,
C/C=C/c1ccc(OC)cc1,inactive,
Cc1ccc(-c2cc(C(F)(F)F)nn2-c2ccc(S(N)(=O)=O)cc2)cc1,,36.8 µM (active)
CC(=O)O,inactive,
CCCCC(CC)COP(=O)(OCC(CC)CCCC)OCC(CC)CCCC (stereo not given),inactive,
O=C1c2c(O)cccc2Cc2cccc(O)c21,inactive,
CN(C)CCCN(C)CCCN(C)C,inactive,
O=C(N[C@@H](c1ccccc1)[C@@H]1CCCCN1)c1cccc(C(F)(F)F)c1Cl,inactive,
C/C=C/C=C/C(=O)O,inactive,
CC(C)NCC(O)c1ccc(O)c(O)c1 (stereo not given),inactive,
O=C1NC(=O)C(c2ccccc2)(c2ccccc2)N1,inactive,
CCCCc1nc2cccnc2n1Cc1ccc(-c2ccccc2-c2nnn[nH]2)cc1,inactive,
CCCCC(CC)COC(=O)CCCCCCCC(=O)OCC(CC)CCCC (stereo not given),inactive,
CCCCOC(=O)CCCCC(=O)OCCCC,inactive,
COc1ccc(OC(F)(F)F)cc1CN[C@H]1CCCN[C@H]1c1ccccc1,inactive,
Cc1cc(SC2=C(O)C[C@@](CCc3ccc(N)cc3)(C(C)C)OC2=O)c(C(C)(C)C)cc1CO,inactive,
O=C(NS(=O)(=O)/C=C/c1cccs1)c1ccc(F)cc1Br,inactive,
CC(=O)O[C@]1(C(C)=O)CC[C@H]2[C@@H]3C=C(Cl)C4=CC(=O)[C@@H]5C[C@@H]5[C@]4(C)[C@H]3CC[C@@]21C,inactive,

SMILES,outcome,AC50
CS(=O)(=O)c1ccc([C@@H](C[C@H]2CCC(=O)C2)C(=O)Nc2cnccn2)cc1Cl,inactive,
O=C(O)CN(CC(=O)O)CC(=O)O,inactive,
O=C(Oc1ccccc1)c1cccc(C(=O)Oc2ccccc2)c1,inactive,
O=Cc1ccccc1C=O,inactive,
Cc1cc(Cc2ccc(N)c(C)c2)ccc1N,inactive,
Cc1c(C)c2c(c(C)c1O)CCC(C)(COc1ccc(CC3SC(=O)NC3=O)cc1)O2 (stereo not given),,31.1 µM (active)
Cn1cnc2c1c(=O)[nH]c(=O)n2C,inactive,
COC(=O)CCCC(=O)OC,inactive,
Cc1ccc(C(C)(C)C)c(O)c1,,31.1 µM (active)
CC(C)c1cccc(C(C)C)c1NC(=O)NS(=O)(=O)c1cc(C(C)(C)O)co1,inactive,
Oc1ccccc1O,inactive,
C=CCc1ccc(OC)c(OC)c1,inactive,
S=c1[nH]c2ccccc2s1,inactive,
CCc1cc(C2=C(C(=O)O)N(c3ccccc3C(F)(F)F)S(=O)(=O)c3ccccc32)cc2c1OCO2,inactive,
COC(=O)CCC(=O)OC,inactive,
NC1CCCCC1,inactive,
CC(C)(O)c1ccc(CNC(=O)c2cccnc2Oc2ccc(F)cc2)cc1,inactive,
Cc1cn([C@H]2C=C[C@@H](CO)O2)c(=O)[nH]c1=O,inactive,
CCCC(=O)O,inactive,
CC(C)COC(=O)CCCCC(=O)OCC(C)C,inactive,
